Here are results for three molecules from PubChem BioAssay AID939 (National Center for Advancing Translational Sciences (NCATS), 2007).

Assay [1] is described as follows: Confirmation Concentration-Response Assay for Agonists of the Thyroid Stimulating Hormone Receptor. As to activation: % of control where 0% means no effect. The note with it: HEK293 TSHR-CNG cells, membrane potential dye, cAMP; measured here: parental HEK293 counter-screen max. The method, boiled down:
(§1)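 HEK 293 cells stably expressing TSHR and a modified CNG channel as cAMP biosensor; parental CNG-only cells as counterscreen. Cells loaded with membrane potential dye containing 100 uM RO 20-1724 for 60 min, compound added 30 min, fluorescence read at 590 nm.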

The target in assay [2] is Thyrotropin receptor (Homo sapiens) (UniProt P16473). The assay is described as above. The settings on record: HEK293 TSHR-CNG cells, membrane potential dye, cAMP; series mostly up to 25.6 µM. In short, it runs like this:
as §1

Results filed as inconclusive are left out. The source made the active and inactive calls. Calls follow the shape of the dose curve; as a rule, active = well fitted activation curve with a large enough effect in the main read-out, with a control signal flat; inconclusive = small, poorly fitted or top-dose-only effect, or effect the other way, or a change in a side signal; inactive = no such curve, though single readings can be large or run the other way.
Potency is read from the fitted curve at half-maximal effect.

Sequence of Thyrotropin receptor (Homo sapiens) (P16473 whole entry, looked up): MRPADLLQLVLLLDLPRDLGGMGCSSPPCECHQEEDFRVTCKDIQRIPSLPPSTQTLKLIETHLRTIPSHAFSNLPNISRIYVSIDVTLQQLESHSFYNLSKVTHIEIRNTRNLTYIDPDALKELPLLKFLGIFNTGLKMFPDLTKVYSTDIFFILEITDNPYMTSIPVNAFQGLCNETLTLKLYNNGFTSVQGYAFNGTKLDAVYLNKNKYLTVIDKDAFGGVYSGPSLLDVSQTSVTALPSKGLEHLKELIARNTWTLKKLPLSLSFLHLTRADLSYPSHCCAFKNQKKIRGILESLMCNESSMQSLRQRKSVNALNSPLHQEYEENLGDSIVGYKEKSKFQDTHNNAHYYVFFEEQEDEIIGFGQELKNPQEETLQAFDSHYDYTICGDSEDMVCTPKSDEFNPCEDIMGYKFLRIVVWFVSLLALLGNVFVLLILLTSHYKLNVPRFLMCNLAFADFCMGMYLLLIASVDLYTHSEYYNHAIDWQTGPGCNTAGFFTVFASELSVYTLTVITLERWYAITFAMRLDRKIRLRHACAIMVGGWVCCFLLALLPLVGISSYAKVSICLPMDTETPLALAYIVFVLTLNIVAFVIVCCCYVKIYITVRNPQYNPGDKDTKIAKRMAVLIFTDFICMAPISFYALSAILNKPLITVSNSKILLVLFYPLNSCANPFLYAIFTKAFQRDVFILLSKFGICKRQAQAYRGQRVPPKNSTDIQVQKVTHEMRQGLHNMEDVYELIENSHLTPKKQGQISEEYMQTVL

For `CC(=O)Nc1ccc(S(=O)(=O)N(C)c2ccccc2)cc1`, the max response in assay [1] is 4.53%. Moreover, in assay [2], the Potency result was “inactive”.
For `O=C1CC(c2ccco2)CC2=C1C(c1ccccc1)n1nc(C(F)(F)F)nc1N2` (stereo unspecified), in that order: -7.22% and 1 µM (active).
For the molecule `COC(=O)c1cc(NC2c3ccccc3C(=O)N2c2cccnc2)cc(C(=O)OC)c1` (stereo unspecified), the max response in assay [1] was determined as 17.7%. In assay [2], the Potency is 12.6 µM (active).
